Data published in paper PMC7862700, “An all-to-all approach to the identification of sequence-specific readers for epigenetic DNA modifications on cytosine”.

Columns and labels:
Experiment in all cases: DAPPL (digital affinity profiling via proximity ligation, sequencing); 10 mM Tris-HCl pH 7.5, 50 mM NaCl, 1 mM DTT, 4% glycerol, room temperature, 30 min; GST-TFs on glutathione beads, 16-mer random dsDNA library, 0.1% formaldehyde crosslink after washing; high values mean tight binding
FEV = target: T1, FEV (Homo sapiens, UniProt Q99581 1-238); conditions: protein: recombinant; tags: N-terminal GST; dsDNA, one strand shown
T1 sequence: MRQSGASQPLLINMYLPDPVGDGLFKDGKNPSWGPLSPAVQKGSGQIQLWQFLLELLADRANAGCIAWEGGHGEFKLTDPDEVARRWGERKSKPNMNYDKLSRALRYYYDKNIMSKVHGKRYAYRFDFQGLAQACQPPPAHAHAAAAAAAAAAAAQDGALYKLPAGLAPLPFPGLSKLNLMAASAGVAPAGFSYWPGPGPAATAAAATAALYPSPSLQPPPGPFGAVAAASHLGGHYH
How it was run: (§1)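 The binding signal reported is, for every hexamer, its read frequency for a factor over its read frequency for the tag-only sample. Reads came from pools of yeast-expressed, GST-fused human transcription factors on glutathione beads, barcoded with DNA and mixed with that sample, which were incubated with 200 nmole of a random double-stranded 16-mer DNA library in Tris/NaCl/DTT/glycerol buffer at room temperature for 30 min. After washing, the pools were crosslinked with 0.1% formaldehyde, proximity-ligated with BsaI/T4 ligase for 1 h at 37 °C, PCR-amplified and sequenced on an Illumina NextSeq500.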

ETV5 = ETV5 (Homo sapiens, UniProt P41161 1-510); conditions: protein: recombinant; tags: N-terminal GST; dsDNA, one strand shown
How it was run: as §1

HSF1 = HSF1 (Homo sapiens, UniProt Q00613 1-529); conditions: protein: recombinant; tags: N-terminal GST; chain copies: 3; dsDNA, one strand shown
How it was run: as §1

SPIC = target: T2, SPIC (Homo sapiens, UniProt Q8N5J4 1-248); conditions: protein: recombinant; tags: N-terminal GST; dsDNA, one strand shown
T2 sequence: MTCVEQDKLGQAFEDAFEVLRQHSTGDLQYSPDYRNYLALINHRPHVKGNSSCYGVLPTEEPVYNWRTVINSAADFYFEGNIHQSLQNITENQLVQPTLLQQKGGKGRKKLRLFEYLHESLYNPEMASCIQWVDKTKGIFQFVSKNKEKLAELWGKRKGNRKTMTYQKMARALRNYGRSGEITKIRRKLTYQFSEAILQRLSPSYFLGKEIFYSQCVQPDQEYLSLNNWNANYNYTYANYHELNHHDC
How it was run: as §1

ELF4 = ELF4 (Homo sapiens, UniProt Q99607 1-663); conditions: protein: recombinant; tags: N-terminal GST; dsDNA, one strand shown
How it was run: as §1

ELK4 = target: T3, ELK4 (Homo sapiens, UniProt P28324-2 1-405); conditions: protein: recombinant; tags: N-terminal GST; dsDNA, one strand shown
T3 sequence: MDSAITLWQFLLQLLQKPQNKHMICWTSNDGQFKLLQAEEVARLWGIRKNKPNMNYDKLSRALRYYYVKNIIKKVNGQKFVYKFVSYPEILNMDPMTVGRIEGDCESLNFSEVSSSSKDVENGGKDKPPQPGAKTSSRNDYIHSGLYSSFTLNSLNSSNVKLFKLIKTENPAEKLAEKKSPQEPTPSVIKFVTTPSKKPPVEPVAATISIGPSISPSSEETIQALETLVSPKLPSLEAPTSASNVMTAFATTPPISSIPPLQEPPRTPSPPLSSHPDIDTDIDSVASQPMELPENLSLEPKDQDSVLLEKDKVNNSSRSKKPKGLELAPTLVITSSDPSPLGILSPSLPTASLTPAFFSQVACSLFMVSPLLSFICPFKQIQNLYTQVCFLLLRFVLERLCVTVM
How it was run: as §1

ETV2 = target: T4, ETV2 (Homo sapiens, UniProt O00321 1-342); conditions: protein: recombinant; tags: N-terminal GST; dsDNA, one strand shown
T4 sequence: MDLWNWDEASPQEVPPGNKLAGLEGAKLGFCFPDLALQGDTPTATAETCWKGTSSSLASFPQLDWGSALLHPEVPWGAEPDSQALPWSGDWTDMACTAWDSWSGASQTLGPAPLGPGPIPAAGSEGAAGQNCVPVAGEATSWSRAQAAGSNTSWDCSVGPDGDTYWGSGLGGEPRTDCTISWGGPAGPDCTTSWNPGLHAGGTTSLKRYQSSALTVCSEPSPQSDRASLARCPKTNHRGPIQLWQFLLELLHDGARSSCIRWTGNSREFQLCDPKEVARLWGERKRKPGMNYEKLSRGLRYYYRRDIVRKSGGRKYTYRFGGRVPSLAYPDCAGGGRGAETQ
How it was run: as §1

ELF3 = target: T5, ELF3 (Homo sapiens, UniProt P78545 1-371); conditions: protein: recombinant; tags: N-terminal GST; dsDNA, one strand shown
T5 sequence: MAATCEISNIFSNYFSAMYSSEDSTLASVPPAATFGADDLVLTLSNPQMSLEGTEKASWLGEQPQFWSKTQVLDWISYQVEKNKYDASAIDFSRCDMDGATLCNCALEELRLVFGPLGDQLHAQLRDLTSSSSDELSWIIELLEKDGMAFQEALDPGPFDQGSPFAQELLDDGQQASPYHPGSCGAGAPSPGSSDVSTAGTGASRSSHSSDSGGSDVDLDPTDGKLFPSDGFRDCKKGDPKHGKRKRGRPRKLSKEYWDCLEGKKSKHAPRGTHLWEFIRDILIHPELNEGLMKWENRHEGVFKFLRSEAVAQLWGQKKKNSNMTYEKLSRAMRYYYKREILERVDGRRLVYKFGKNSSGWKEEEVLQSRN
How it was run: as §1

CRX = CRX (Homo sapiens, UniProt O43186 1-299); conditions: protein: recombinant; tags: N-terminal GST; dsDNA, one strand shown
How it was run: as §1

ETV1 = ETV1 (Homo sapiens, UniProt P50549 1-477); conditions: protein: recombinant; tags: N-terminal GST; dsDNA, one strand shown
How it was run: as §1

ERF = target: T6, ERF (Homo sapiens, UniProt P50548 1-548); conditions: protein: recombinant; tags: N-terminal GST; dsDNA, one strand shown
T6 sequence: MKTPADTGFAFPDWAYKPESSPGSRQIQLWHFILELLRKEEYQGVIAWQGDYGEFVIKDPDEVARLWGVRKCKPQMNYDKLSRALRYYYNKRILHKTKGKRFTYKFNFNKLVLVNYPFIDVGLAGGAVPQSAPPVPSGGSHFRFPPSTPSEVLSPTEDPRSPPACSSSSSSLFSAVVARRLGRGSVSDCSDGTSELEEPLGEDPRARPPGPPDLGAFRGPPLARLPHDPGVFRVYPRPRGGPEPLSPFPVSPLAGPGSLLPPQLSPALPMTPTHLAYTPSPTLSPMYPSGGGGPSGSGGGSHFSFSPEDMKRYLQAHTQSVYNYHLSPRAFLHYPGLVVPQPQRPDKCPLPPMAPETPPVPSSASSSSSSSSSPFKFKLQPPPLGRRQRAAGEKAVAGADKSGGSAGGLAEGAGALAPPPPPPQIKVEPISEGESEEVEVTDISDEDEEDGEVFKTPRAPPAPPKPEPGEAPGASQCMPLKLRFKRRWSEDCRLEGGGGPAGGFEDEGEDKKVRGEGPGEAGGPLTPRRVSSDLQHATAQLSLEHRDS
How it was run: as §1

ETV3L = target: T7, ETV3L (Homo sapiens, UniProt Q6ZN32 1-361); conditions: protein: recombinant; tags: N-terminal GST; dsDNA, one strand shown
T7 sequence: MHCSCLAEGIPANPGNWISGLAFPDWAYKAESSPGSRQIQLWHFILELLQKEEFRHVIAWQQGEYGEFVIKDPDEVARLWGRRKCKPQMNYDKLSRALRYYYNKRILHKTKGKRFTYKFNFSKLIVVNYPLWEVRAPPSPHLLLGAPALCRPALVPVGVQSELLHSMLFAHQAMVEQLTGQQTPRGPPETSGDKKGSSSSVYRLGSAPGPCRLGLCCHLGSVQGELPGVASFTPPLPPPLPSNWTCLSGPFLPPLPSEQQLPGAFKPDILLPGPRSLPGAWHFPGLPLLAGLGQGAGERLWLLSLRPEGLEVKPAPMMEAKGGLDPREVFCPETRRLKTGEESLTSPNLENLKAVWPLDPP
How it was run: as §1

ETS2 = target: T8, ETS2 (Homo sapiens, UniProt P15036 1-469); conditions: protein: recombinant; tags: N-terminal GST; dsDNA, one strand shown
T8 sequence: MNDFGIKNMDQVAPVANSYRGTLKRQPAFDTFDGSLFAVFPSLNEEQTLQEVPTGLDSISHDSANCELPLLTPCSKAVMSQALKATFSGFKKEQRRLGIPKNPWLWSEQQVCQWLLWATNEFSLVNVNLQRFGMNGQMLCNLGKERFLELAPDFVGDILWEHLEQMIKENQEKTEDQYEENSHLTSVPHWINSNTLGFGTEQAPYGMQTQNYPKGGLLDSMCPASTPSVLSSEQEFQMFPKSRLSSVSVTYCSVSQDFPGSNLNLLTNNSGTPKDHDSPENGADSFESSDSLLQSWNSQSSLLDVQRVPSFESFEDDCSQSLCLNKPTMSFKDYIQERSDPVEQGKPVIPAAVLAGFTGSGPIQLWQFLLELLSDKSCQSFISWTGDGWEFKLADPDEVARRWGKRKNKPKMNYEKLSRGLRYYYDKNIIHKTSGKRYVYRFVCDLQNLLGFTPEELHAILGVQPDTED
How it was run: as §1

SPDEF = target: T9, SPDEF (Homo sapiens, UniProt O95238 1-335); conditions: protein: recombinant; tags: N-terminal GST; dsDNA, one strand shown
T9 sequence: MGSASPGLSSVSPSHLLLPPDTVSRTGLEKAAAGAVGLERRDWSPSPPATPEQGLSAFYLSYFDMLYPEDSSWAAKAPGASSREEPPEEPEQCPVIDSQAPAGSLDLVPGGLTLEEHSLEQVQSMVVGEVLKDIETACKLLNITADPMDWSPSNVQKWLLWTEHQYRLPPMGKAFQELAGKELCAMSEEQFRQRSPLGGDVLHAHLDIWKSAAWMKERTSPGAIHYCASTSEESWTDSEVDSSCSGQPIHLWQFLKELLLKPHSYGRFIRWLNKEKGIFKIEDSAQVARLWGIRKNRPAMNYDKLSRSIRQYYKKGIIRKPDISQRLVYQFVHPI
How it was run: as §1

ETV7 = target: T10, ETV7 (Homo sapiens, UniProt Q9Y603 1-341); conditions: protein: recombinant; tags: N-terminal GST; dsDNA, one strand shown
T10 sequence: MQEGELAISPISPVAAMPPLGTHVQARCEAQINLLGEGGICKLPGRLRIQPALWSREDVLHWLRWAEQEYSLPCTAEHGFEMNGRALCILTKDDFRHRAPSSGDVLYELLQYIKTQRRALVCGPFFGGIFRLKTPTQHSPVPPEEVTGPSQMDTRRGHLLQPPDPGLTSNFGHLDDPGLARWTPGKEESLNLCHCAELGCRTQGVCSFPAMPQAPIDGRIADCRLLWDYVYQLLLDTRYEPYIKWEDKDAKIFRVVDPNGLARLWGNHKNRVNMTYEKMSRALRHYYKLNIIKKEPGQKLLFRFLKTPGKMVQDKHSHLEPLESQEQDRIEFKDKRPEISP
How it was run: as §1

ELF5 = target: T11, ELF5 (Homo sapiens, UniProt Q9UKW6-2 1-255); conditions: protein: recombinant; tags: N-terminal GST; dsDNA, one strand shown
T11 sequence: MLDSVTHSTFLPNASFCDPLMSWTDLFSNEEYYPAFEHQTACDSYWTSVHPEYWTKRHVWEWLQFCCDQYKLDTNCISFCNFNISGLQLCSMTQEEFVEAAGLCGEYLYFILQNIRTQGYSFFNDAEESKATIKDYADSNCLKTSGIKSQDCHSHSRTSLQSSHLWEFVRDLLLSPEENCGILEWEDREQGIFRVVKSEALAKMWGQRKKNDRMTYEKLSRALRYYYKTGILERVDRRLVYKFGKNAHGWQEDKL
How it was run: as §1

ETV3 = target: T12, ETV3 (Homo sapiens, UniProt P41162-2 1-143); conditions: protein: recombinant; tags: N-terminal GST; dsDNA, one strand shown
T12 sequence: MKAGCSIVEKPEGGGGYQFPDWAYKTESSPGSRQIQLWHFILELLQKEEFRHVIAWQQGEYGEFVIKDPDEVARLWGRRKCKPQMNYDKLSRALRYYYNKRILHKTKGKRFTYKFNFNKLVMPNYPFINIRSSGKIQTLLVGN
How it was run: as §1

ETV6 = ETV6 (Homo sapiens, UniProt P41212 1-452); conditions: protein: recombinant; tags: N-terminal GST; dsDNA, one strand shown
How it was run: as §1

Chain of ETV6 (P41212 whole entry): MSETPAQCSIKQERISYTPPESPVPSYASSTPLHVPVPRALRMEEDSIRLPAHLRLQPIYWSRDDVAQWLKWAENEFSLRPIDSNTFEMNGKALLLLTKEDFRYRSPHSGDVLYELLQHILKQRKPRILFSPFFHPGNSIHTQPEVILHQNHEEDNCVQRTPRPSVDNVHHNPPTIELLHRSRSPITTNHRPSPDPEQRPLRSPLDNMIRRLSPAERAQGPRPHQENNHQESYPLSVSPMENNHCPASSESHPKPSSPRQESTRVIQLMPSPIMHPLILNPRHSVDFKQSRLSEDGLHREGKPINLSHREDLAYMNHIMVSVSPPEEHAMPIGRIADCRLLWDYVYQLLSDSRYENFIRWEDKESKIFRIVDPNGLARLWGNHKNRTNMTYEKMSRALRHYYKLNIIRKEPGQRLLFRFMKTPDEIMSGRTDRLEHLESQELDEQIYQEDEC
Chain of ELF4 (Q99607 whole entry): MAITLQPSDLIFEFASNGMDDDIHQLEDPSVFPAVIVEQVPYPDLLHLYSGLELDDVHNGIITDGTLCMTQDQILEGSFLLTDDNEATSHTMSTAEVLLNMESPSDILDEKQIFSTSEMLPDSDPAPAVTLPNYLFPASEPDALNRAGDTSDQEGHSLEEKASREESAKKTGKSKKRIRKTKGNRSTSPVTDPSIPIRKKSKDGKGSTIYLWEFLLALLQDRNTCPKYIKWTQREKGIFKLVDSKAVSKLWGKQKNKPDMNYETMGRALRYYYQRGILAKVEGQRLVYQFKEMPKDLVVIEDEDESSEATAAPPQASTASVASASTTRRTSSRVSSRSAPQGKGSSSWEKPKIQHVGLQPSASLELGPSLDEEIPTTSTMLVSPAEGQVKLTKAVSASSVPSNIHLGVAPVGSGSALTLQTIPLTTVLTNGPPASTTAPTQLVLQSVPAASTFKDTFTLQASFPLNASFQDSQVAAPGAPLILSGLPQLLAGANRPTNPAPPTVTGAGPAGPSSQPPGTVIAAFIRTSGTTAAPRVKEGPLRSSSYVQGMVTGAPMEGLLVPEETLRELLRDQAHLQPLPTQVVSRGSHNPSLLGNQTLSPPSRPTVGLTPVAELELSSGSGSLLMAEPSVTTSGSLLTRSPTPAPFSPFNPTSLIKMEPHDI
Chain of CRX (O43186 whole entry): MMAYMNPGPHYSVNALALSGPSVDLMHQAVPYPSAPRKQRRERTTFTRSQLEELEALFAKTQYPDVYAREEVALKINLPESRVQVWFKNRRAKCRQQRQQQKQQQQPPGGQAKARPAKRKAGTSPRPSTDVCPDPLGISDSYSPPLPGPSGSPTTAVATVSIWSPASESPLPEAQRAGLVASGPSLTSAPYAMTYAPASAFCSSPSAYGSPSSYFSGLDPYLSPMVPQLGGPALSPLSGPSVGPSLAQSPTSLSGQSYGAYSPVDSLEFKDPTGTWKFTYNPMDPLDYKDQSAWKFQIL
Chain of HSF1 (Q00613 whole entry): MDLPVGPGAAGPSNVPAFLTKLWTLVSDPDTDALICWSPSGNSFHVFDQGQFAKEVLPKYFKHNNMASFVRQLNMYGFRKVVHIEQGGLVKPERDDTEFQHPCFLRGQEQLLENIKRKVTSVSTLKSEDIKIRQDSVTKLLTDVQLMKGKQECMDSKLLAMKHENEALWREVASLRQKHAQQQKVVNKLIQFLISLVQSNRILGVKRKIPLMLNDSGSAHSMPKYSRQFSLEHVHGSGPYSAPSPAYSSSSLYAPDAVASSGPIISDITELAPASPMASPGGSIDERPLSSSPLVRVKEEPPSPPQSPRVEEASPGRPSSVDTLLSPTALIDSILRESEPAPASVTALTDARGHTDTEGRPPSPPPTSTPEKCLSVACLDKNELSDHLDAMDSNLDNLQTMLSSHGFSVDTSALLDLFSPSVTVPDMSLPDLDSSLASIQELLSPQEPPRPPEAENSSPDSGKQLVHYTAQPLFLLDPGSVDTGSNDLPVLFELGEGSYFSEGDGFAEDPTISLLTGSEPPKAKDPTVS
Chain of ETV1 (P50549 whole entry): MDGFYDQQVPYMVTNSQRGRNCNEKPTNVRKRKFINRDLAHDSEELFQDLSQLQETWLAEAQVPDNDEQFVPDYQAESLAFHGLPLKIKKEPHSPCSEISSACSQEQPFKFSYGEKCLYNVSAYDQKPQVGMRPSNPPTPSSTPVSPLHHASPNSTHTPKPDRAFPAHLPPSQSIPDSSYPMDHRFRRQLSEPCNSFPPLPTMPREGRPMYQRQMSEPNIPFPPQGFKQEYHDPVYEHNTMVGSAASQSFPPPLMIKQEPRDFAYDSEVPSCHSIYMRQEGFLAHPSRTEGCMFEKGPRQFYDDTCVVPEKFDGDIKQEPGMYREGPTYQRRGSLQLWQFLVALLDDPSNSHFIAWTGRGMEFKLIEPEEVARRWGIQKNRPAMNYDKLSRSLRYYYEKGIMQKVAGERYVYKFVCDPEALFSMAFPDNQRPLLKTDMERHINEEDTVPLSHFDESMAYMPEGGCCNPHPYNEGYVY
Chain of ETV5 (P41161 whole entry): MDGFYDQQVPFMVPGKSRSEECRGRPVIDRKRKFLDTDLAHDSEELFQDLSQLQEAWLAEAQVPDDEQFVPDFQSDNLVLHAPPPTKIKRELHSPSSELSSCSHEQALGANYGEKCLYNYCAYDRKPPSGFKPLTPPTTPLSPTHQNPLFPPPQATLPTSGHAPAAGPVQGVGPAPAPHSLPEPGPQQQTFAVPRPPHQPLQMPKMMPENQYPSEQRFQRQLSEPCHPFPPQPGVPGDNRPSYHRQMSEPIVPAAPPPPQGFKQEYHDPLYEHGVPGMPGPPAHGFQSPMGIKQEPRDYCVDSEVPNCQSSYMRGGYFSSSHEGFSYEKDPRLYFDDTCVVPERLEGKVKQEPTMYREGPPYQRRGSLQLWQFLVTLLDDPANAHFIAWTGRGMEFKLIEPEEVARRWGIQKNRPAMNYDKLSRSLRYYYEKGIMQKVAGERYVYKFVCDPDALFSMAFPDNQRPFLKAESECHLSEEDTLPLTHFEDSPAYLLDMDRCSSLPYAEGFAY

Sequence: ATAGTA
- binding signal (FEV): 1.16 fold enrichment (6-mer frequency, TF over GST control)
- binding signal (ETV5): 1.18 fold enrichment (6-mer frequency, TF over GST control)
- binding signal (HSF1): 1.16 fold enrichment (6-mer frequency, TF over GST control)
- binding signal (SPIC): 1.29 fold enrichment (6-mer frequency, TF over GST control)
- binding signal (ELF4): 1.16 fold enrichment (6-mer frequency, TF over GST control)
- binding signal (ELK4): 1.24 fold enrichment (6-mer frequency, TF over GST control)
- binding signal (ETV2): 1.34 fold enrichment (6-mer frequency, TF over GST control)
- binding signal (ELF3): 1.2 fold enrichment (6-mer frequency, TF over GST control)
- binding signal (CRX): 1.24 fold enrichment (6-mer frequency, TF over GST control)
- binding signal (ETV1): 1.13 fold enrichment (6-mer frequency, TF over GST control)
- binding signal (ERF): 1.23 fold enrichment (6-mer frequency, TF over GST control)
- binding signal (ETV3L): 1.11 fold enrichment (6-mer frequency, TF over GST control)
- binding signal (ETS2): 1.06 fold enrichment (6-mer frequency, TF over GST control)
- binding signal (SPDEF): 1.07 fold enrichment (6-mer frequency, TF over GST control)
- binding signal (ETV7): 1.3 fold enrichment (6-mer frequency, TF over GST control)
- binding signal (ELF5): 1.13 fold enrichment (6-mer frequency, TF over GST control)
- binding signal (ETV3): 1.15 fold enrichment (6-mer frequency, TF over GST control)
- binding signal (ETV6): 1.25 fold enrichment (6-mer frequency, TF over GST control)
